Source: PubChem BioAssay AID1222 (Sanford-Burnham Center for Chemical Genomics, 2008)
Fewer than 10 of roughly 190,000 compounds were called active.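 Rule for the calls: active = EC50 below 50 µM in the dose-response confirmation; inactive = the rest.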 These entries were drawn from the full list. Entries with a potency or affinity are not part of this list.

experiment: rescue of cells from ER stress-induced death, primary screen, 384-well, CSM14.1, thapsigargin, ATP luminescence (AID 1222); settings: CSM14.1 thapsigargin-induced death rescue, at 20 µM, hits give high values;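 note: death triggered by thapsigargin at about 15 µM added after 2 h compound pretreatment; cell ATP read after overnight thapsigargin exposure of roughly 18 to 22 hours; reference of the scale not given here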

Q: Which cellular ATP content (survival) does the source give for O=C(NCC1CC1)[C@@H]1C[C@H]1[C@@H](NP(=O)(c1ccccc1)c1ccccc1)c1ccccc1 here?
A: Its cellular ATP content (survival) is -1.2% (inactive).

Q: Which cellular ATP content (survival) does the source give for CC(=O)c1ccc(OCCCN2CCCCC2)cc1 here?
A: Its cellular ATP content (survival) is -1.3% (inactive).

Q: Which cellular ATP content (survival) does the source give for O=C(COC(=O)c1cc(Br)ccc1O)Nc1cc(S(=O)(=O)N2CCCC2)ccc1Cl here?
A: The cellular ATP content (survival) was -0.8% (inactive).

Q: Which cellular ATP content (survival) does the source give for O=C(NCCCN1CCCC1)c1cc2c(Cl)nc3ccccc3c2s1 here?
A: Its cellular ATP content (survival) is -12% (inactive).

Q: Which cellular ATP content (survival) does the source give for CC(=O)Cn1c(N2CCC(Cc3ccccc3)CC2)nc2c1c(=O)[nH]c(=O)n2C here?
A: Its cellular ATP content (survival) is -1.8% (inactive).

Q: Which cellular ATP content (survival) does the source give for CCn1c(SCc2ccccc2Cl)nc2nc3c(cc2c1=O)CCCC3 here?
A: Its cellular ATP content (survival) is -4.7% (inactive).

Q: Which cellular ATP content (survival) does the source give for CC(=O)Nc1ccc(OCc2cccc([N+](=O)[O-])c2)cc1 here?
A: The cellular ATP content (survival) was 1.1% (inactive).

Q: For O=C(CSc1nc2ccccc2[nH]1)Nc1nc(-c2cccc(Br)c2)cs1, which cellular ATP content (survival) is on record?
A: Its cellular ATP content (survival) is -3.8% (inactive).

Q: With CCOC(=O)C1CCN(C(=O)CCS(=O)(=O)c2ccc3c(c2)CC(C)N3C(=O)CC)CC1 (centres undefined) as the molecule, how does the cellular ATP content (survival) read?
A: The cellular ATP content (survival) was 0.4% (inactive).

Q: With Cc1ccc(C)c(N2CCN(C(=O)CN(C)S(=O)(=O)c3cnc[nH]3)CC2)c1 as the molecule, how does the cellular ATP content (survival) read?
A: Its cellular ATP content (survival) is -1.7% (inactive).

Q: Which cellular ATP content (survival) does the source give for O=C(NCCO)c1cccc2c1C(=O)c1ccccc1-2 here?
A: The cellular ATP content (survival) was -1.3% (inactive).

Q: With Cc1[nH]c2ccccc2c1C(=O)COC(=O)Cn1c(C(F)(F)F)nc2ccccc21 as the molecule, how does the cellular ATP content (survival) read?
A: Its cellular ATP content (survival) is 0.2% (inactive).

Q: With Cc1ccc(CNS(=O)(=O)/C=C/c2ccc3c(c2)OCO3)cc1 as the molecule, how does the cellular ATP content (survival) read?
A: The cellular ATP content (survival) was -2.2% (inactive).

Q: With CC(=O)Nc1ccccc1C(=O)N1CCN(c2cccc(C)c2C)CC1 as the molecule, how does the cellular ATP content (survival) read?
A: The cellular ATP content (survival) was -1.4% (inactive).

Q: For O=C(NCc1ccccn1)C1CC(c2ccc(F)cc2)=NO1 (centres undefined), which cellular ATP content (survival) is on record?
A: Its cellular ATP content (survival) is -1% (inactive).

Q: With CSc1nccc(N2CCN(c3ccc(F)cc3)CC2)n1 as the molecule, how does the cellular ATP content (survival) read?
A: The cellular ATP content (survival) was 5.7% (inactive).

Q: With Cc1ccc(NC(=O)c2ccc(OC(=S)N3CCOCC3)cc2)cc1 as the molecule, how does the cellular ATP content (survival) read?
A: Its cellular ATP content (survival) is -1.3% (inactive).

Q: Which cellular ATP content (survival) does the source give for Cc1cc(C)n(C(=O)COc2c(C)cccc2C)n1 here?
A: Its cellular ATP content (survival) is -2.8% (inactive).

Q: Which cellular ATP content (survival) does the source give for CCc1ccc(-c2nc(CCl)cs2)cc1 here?
A: The cellular ATP content (survival) was -1.7% (inactive).

Q: For C=CCNCCCCOc1ccc(C)cc1[N+](=O)[O-], which cellular ATP content (survival) is on record?
A: The cellular ATP content (survival) was -1.5% (inactive).

Q: For CN(C)S(=O)(=O)c1ccc(C(=O)OCc2ccc(C#N)cc2)cc1, which cellular ATP content (survival) is on record?
A: Its cellular ATP content (survival) is -0.2% (inactive).

Q: Which cellular ATP content (survival) does the source give for C(=N\Nc1nc(N2CCOCC2)nc(N2CCOCC2)n1)/c1cccnc1 here?
A: The cellular ATP content (survival) was 1.2% (inactive).

Q: For CCOC(=O)c1cc2cc([N+](=O)[O-])cc(OC)c2oc1=O, which cellular ATP content (survival) is on record?
A: The cellular ATP content (survival) was 0% (inactive).

Q: With CC(=O)c1c(C)[nH]c(C(=O)COC(=O)CCSc2ccccc2)c1C as the molecule, how does the cellular ATP content (survival) read?
A: The cellular ATP content (survival) was 0.3% (inactive).

Q: With COc1ccc(-c2csc(Nc3ccccc3)n2)cc1 as the molecule, how does the cellular ATP content (survival) read?
A: Its cellular ATP content (survival) is -1.2% (inactive).

Q: With C=CC[C@@H]1Cc2c(Br)ccc(Br)c2[C@@H](CC=C)N1 as the molecule, how does the cellular ATP content (survival) read?
A: Its cellular ATP content (survival) is -0.9% (inactive).

Q: For Cc1ccccc1OCc1nnc(SCC(=O)Nc2ccc3nc(SCC(=O)Nc4ccccc4)sc3c2)n1C, which cellular ATP content (survival) is on record?
A: The cellular ATP content (survival) was -0.5% (inactive).

Q: With COc1cc(NC(=O)CN2c3cccc4cccc(c34)S2(=O)=O)cc(OC)c1OC as the molecule, how does the cellular ATP content (survival) read?
A: The cellular ATP content (survival) was -1% (inactive).

Q: For C=CCn1c(=O)c(C(=O)OCC)c(O)c2ccccc21, which cellular ATP content (survival) is on record?
A: Its cellular ATP content (survival) is -1.4% (inactive).

Q: For CC(C)c1ccc(N2C(=O)CSC23C(=O)N2CCCc4cccc3c42)cc1 (centres undefined), which cellular ATP content (survival) is on record?
A: The cellular ATP content (survival) was -0.3% (inactive).

Q: Which cellular ATP content (survival) does the source give for O=C1CCc2cc(S(=O)(=O)NC(Cc3ccccc3)C(=O)NC3CCCCC3)ccc2N1 (centres undefined) here?
A: Its cellular ATP content (survival) is 0% (inactive).

Q: With Cc1ccc(CCNC(=O)C2CCN(C(=O)N(C)C)CC2)cc1 as the molecule, how does the cellular ATP content (survival) read?
A: Its cellular ATP content (survival) is -1.1% (inactive).

Q: For CCOC(=O)CC1ON(C)C(=O)N1c1ccc(Cl)cc1Cl (centres undefined), which cellular ATP content (survival) is on record?
A: Its cellular ATP content (survival) is 0.4% (inactive).

Q: Which cellular ATP content (survival) does the source give for COc1cc(/C=N/Nc2nc(Nc3ccccc3)nc(N3CCCCC3)n2)ccc1OCC(=O)O here?
A: The cellular ATP content (survival) was -1.5% (inactive).

Q: Which cellular ATP content (survival) does the source give for COCCN(C(=O)Cc1cccs1)C(C(=O)NC1CCCC1)c1ccc(OC)c(OC)c1 (centres undefined) here?
A: Its cellular ATP content (survival) is -1% (inactive).

Q: Which cellular ATP content (survival) does the source give for Cc1ccc(-c2nnc(CSc3nnc(COc4cccc5ccccc45)n3-c3ccccc3)o2)cc1 here?
A: Its cellular ATP content (survival) is 0.6% (inactive).

Q: With CC(C)=CCN1CCN(Cc2ccc(C)s2)CC1CCO (centres undefined) as the molecule, how does the cellular ATP content (survival) read?
A: Its cellular ATP content (survival) is 0.8% (inactive).

Q: For c1cnc2c(SCc3ccc(-c4nnco4)cc3)cccc2c1, which cellular ATP content (survival) is on record?
A: The cellular ATP content (survival) was -0.4% (inactive).

Q: Which cellular ATP content (survival) does the source give for CC(=O)Nc1nc2ccc(NC(=O)c3ccco3)cc2s1 here?
A: The cellular ATP content (survival) was -5.6% (inactive).

Q: Which cellular ATP content (survival) does the source give for O=C1OC(Cc2ccccn2)C(=O)C1=C1SCCS1 (centres undefined) here?
A: The cellular ATP content (survival) was -2.9% (inactive).

Q: For O=C(c1ccc(Cl)c(S(=O)(=O)N2CCCCCC2)c1)N1CCN(c2ccccc2O)CC1, which cellular ATP content (survival) is on record?
A: The cellular ATP content (survival) was 0.3% (inactive).

Q: Which cellular ATP content (survival) does the source give for NS(=O)(=O)c1ccc(CCNC(=O)CN2CCN(c3cccc(Cl)c3)CC2)cc1 here?
A: The cellular ATP content (survival) was -2.9% (inactive).

Q: Which cellular ATP content (survival) does the source give for Cn1c(N)c(C(=O)COC(=O)c2ccnc3ccccc23)c(=O)n(C)c1=O here?
A: The cellular ATP content (survival) was -2.1% (inactive).

Q: For O=C1CCCN1CCCN1C(=O)N[C@@H](Cc2ccccc2)C1=O, which cellular ATP content (survival) is on record?
A: The cellular ATP content (survival) was 2% (inactive).

Q: Which cellular ATP content (survival) does the source give for Cc1cc(C)cc(OCC(=O)NNC(=O)C2CCCO2)c1 (centres undefined) here?
A: The cellular ATP content (survival) was -0.3% (inactive).

Q: Which cellular ATP content (survival) does the source give for CC1CCCC(NC(=O)COC(=O)Cc2ccsc2)C1C (centres undefined) here?
A: The cellular ATP content (survival) was -1.7% (inactive).

Q: With Cc1ccc(CSCc2nnc(SCC(=O)N3CCN(c4ccccc4)CC3)n2C)cc1 as the molecule, how does the cellular ATP content (survival) read?
A: Its cellular ATP content (survival) is 2% (inactive).

Q: With N#Cc1ccccc1Cn1cc(/C=C/[N+](=O)[O-])c2ccccc21 as the molecule, how does the cellular ATP content (survival) read?
A: Its cellular ATP content (survival) is 4% (inactive).

Q: Which cellular ATP content (survival) does the source give for O=C(CCn1nnc2ccccc21)Nc1nnc(-c2ccccc2F)s1 here?
A: The cellular ATP content (survival) was 0.6% (inactive).

Q: For Cc1ccc(C)c(N2CCN(C(=O)COc3cc(=O)n(C)c4ccccc34)CC2)c1, which cellular ATP content (survival) is on record?
A: The cellular ATP content (survival) was -0.1% (inactive).

Q: For Cc1ccc(CNC(=O)C(=O)NCC2OCCN2C(=O)c2cccs2)cc1 (centres undefined), which cellular ATP content (survival) is on record?
A: Its cellular ATP content (survival) is -0.2% (inactive).

Q: With CCN1C=C(Cc2ccc(OC)cc2)C2=C(C1)C(c1ccc(OC)cc1)C(C#N)=C(N)O2 (centres undefined) as the molecule, how does the cellular ATP content (survival) read?
A: Its cellular ATP content (survival) is -1.8% (inactive).

Q: Which cellular ATP content (survival) does the source give for O=C(N/N=C/c1ccc(OCC(=O)N2CCCCC2)cc1)c1ccccc1O here?
A: Its cellular ATP content (survival) is 2.1% (inactive).

Q: Which cellular ATP content (survival) does the source give for CCC1Sc2ccccc2N(CC(=O)NC2CCCC2)C1=O (centres undefined) here?
A: The cellular ATP content (survival) was -1.6% (inactive).

Q: Which cellular ATP content (survival) does the source give for Cc1ccc(C(=O)N/C(=C\c2ccc(Br)cc2)c2nc(=S)[nH][nH]2)cc1 here?
A: Its cellular ATP content (survival) is -11.2% (inactive).

Q: For COc1ccc(OC)c(NC(=O)C2CCC(CNc3c(N4CCC(C)CC4)c(=O)c3=O)CC2)c1 (centres undefined), which cellular ATP content (survival) is on record?
A: Its cellular ATP content (survival) is 1.6% (inactive).

Q: With O=CN1CCN(C(=O)c2ccc([N+](=O)[O-])cc2)CC1 as the molecule, how does the cellular ATP content (survival) read?
A: Its cellular ATP content (survival) is 1.3% (inactive).

Q: Which cellular ATP content (survival) does the source give for COc1cccc(C(=O)CSc2nnc(CNS(C)(=O)=O)n2-c2ccc(C)cc2)c1 here?
A: Its cellular ATP content (survival) is 0.4% (inactive).

Q: For COCc1ccc([C@@H]2C[C@H]3CN(Cc4ccccc4C)C(=O)[C@]34CCCN24)o1, which cellular ATP content (survival) is on record?
A: The cellular ATP content (survival) was 6.6% (inactive).
